# Assay outcomes deposited in PubChem by Johns Hopkins Ion Channel Center.
# KCNQ2 block: inhibitors of rat KCNQ2 potassium channel. CHO-K1 KCNQ2, FluxOR thallium flux, 20 min; hits give low values. B-score at 10 µM. hit rate 1.1% among 310,000;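 active = fluorescence ratio B-score at most minus 3 library SDs, with starting brightness B-score within 2 library SDs, cut at about -5.5 in these data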
# Target sequence (O88943 whole entry, looked up): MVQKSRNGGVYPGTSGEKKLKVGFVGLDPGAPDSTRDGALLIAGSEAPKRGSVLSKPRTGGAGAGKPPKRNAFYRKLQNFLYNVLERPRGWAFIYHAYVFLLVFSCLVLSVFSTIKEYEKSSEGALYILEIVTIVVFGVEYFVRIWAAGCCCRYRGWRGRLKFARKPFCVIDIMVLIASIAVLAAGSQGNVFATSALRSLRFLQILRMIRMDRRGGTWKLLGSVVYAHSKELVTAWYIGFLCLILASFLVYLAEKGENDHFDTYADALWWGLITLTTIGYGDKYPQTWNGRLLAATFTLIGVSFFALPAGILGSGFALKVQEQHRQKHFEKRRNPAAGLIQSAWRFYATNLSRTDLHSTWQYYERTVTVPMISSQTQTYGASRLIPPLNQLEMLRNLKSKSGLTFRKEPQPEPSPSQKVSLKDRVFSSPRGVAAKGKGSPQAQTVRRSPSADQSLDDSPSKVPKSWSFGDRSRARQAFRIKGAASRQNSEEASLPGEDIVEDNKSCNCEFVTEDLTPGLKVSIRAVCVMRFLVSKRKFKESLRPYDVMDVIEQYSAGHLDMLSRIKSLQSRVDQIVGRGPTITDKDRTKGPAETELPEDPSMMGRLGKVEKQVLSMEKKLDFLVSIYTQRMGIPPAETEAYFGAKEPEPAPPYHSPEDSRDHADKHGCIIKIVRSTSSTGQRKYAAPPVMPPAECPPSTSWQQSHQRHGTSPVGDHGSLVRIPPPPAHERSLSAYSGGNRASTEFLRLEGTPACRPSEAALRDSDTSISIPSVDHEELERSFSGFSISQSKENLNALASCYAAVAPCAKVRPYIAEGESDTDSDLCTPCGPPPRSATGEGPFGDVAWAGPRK
# KCNQ2 pot: KCNQ2 (rat) channel potentiation; hit rate 0.54% among 310,000; O88943; B-score at 10 µM; CHO-K1 KCNQ2, FluxOR thallium flux fluorescence; hits give high values; AID 2239;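 active = fluorescence ratio B-score at least 3 SD of library B-scores, with initial fluorescence B-score within 3 of them, cut at about 5.3 in these data; same plate scores as AID 2156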;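 also: B-score of peak minus minimum over baseline fluorescence ratio after K+ and Tl+ stimulus; positive B-score means potentiation of KCNQ2 with more thallium influx and brighter signal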
# * hit, by the source's call; i = inactive; . = no result given. A selection: hits, their analogues and other compounds. The true share with any hit is near 1.6%.
SMILES,KCNQ2 block,KCNQ2 pot
COc1ccc(C(CNC(=O)COc2cc(C)c(Cl)c(C)c2)N2CCCCC2)cc1 (stereo not drawn),-6*,-6
Cc1ccc(NCc2nnc(SCC(=O)c3ccccc3)n2Cc2ccco2)c(C)c1,-7.8*,-7.8
COc1ccc(/C(C)=N/NC(=O)CNC(=O)/C=C\c2ccccc2)c(OC)c1,i,0.86
Fc1ccc(NC(=S)N2CCc3ccccc3C2)c(F)c1,i,.
Cc1c([N+](=O)[O-])nnn1-c1cc(Cl)cc(Cl)c1,i,0.17
CCn1cc(CN2CCC(n3nccc3NC(=O)c3ccc(OC)cc3)CC2)cn1,i,.
COCc1cc(C)nc(SCC(=O)Nc2ccc(N3CCOCC3)cc2)c1C#N,i,0.67
Cc1ccc(S(=O)(=O)N[C@H](C(=O)OCC(=O)N2N=C(c3ccc(Cl)cc3)CC2c2ccco2)C(C)C)cc1 (stereo partly drawn),-6.1*,-6.1
COc1ccc2[nH]c3c(c2c1)CCN1C(=O)N([C@@H](C)C(=O)NCc2ccc(F)cc2)C(=O)[C@]31C,i,.
Cc1ccc(S(=O)(=O)N(CC(=O)NCC2CCCO2)Cc2cccc(C)c2)cc1 (stereo not drawn),i,.
COc1ccccc1C(CCNCc1ccc(N(C)C)cc1)c1ccc(OC(C)C)cc1 (stereo not drawn),i,.
NS(=O)(=O)c1ccc(CNC(=O)CSc2nc3ccc(Cl)cc3[nH]2)cc1,i,0.37
COc1cc(C)ccc1OCCOCCN(C)Cc1ccccc1,i,0.85
COc1ccc(CNC(=O)C(c2ccc(C)o2)N(Cc2cccs2)C(=O)Cc2cccs2)cc1 (stereo not drawn),-6.4*,-6.4
CC1=NN(C(=O)c2ccc(Cn3nc(C)c(Br)c3C)cc2)C(O)(C(F)(F)F)C1 (stereo not drawn),i,13*
O=C(CC(c1ccccc1)c1ccccc1)NCC1CCCO1 (stereo not drawn),i,.
Cc1nc(/N=C(\N)N(C)C)[nH]c(=O)c1C,i,.
CC(C)CN(C(=O)COC(=O)CCCc1c[nH]c2ccccc12)c1c(N)n(Cc2ccccc2)c(=O)[nH]c1=O,i,0.29
Cc1nc2ccn(Cc3ccccc3)c(=O)c2cc1C(=O)N1CCN(c2ccccc2)CC1,i,0.03
COc1cccc(C(=O)NCC(C)(C)SCc2ccc(F)cc2)c1,i,.
CCOc1cc(N2CCOCC2)c(OCC)cc1NC(=O)C1CCCC1,i,4.2
C/C(=N/NC(=O)CN1CCN(Cc2ccccc2Cl)CC1)c1cccs1,i,1.7
COc1cc(NC(=O)c2c(F)c(F)c(OC)c(F)c2F)ccc1NC(=O)c1cccs1,i,.
O=C1NC2(CCN(Cc3ccccc3)CC2)Oc2ccccc21,i,.
COC(=O)Nc1c(-c2ccccc2)nc2ccc(Cl)cn12,i,.
SMILES,KCNQ2 block,KCNQ2 pot
Cn1nnc2c[n+](CC(=O)c3ccc(Cl)cc3)cc(Br)c21,-6.1*,-6.1
COCCCN(C(=O)c1ccccc1)c1nc(-c2ccc(OC)cc2)cs1,-5.9*,-5.9
O=C(Nc1ccccc1)NC1CCCCC1,i,0.04
CN1CCN(/C=C(\C#N)S(=O)(=O)c2ccc(Cl)cc2)CC1,i,.
Cc1cc(N/N=C2\CC(C)CC(C)(C)C2)nc2ccccc12 (stereo not drawn),-5.6*,-5.6
COC(=O)C1=C(C(=O)OC)SC(=C2C(=S)C(C)(C)N(C(=O)C(C)C)c3ccccc32)S1,i,.
Cc1ccc(-c2ccc(C(=O)Nc3ccccc3)o2)c2ccccc12,-5.7*,-5.7
O=c1c2cc(-c3ccccc3)sc2ncn1/N=C/c1ccco1,-5.9*,-5.9
CC(C)CC(C(=O)NC1CCCCC1)N(Cc1cccs1)C(=O)c1snc(C(N)=O)c1N (stereo not drawn),i,.
Clc1ccc(-c2nnc(-c3ccc(Br)cc3)c(N3CCSCC3)n2)cc1,-7*,-7
COc1cccc(NC(=O)C(NCCc2ccc(S(N)(=O)=O)cc2)c2ccccc2)c1 (stereo not drawn),i,.
CN(c1ccccc1)S(=O)(=O)c1cccc(Cl)c1Cl,-5.6*,-5.6
CC(=O)Nc1ccc(NC(=O)C2CC(=O)N(c3ccc(Cl)cc3)C2)cc1 (stereo not drawn),i,.
O=C(Nn1c(COc2ccccc2)nc2ccccc2c1=O)C(Cl)(Cl)Cl,i,0.05
O=C(CSc1nc2ccccc2nc1N1CCCCC1)N1CCN(c2ccccc2)CC1,-7.7*,-7.7
CCCOc1ccc(-c2c(=O)n(O)c3ccccc3[n+]2[O-])cc1,i,2.7
O=C(COC(=O)Cc1n[nH]c(=O)c2ccccc12)Nc1ccc(Cl)cc1F,i,.
CCCCC(=O)Nc1ccc2c3c(cccc13)CC2,i,19*
Cc1nc(NC(=O)CSc2nnc(-c3ccc4c(c3)OCO4)o2)c(Cl)cc1Cl,i,18*
COc1ccc(N2CCN(C(=O)CSc3ncnc4scc(-c5ccc(C)cc5)c34)CC2)cc1,-5.6*,-5.6
COc1cc2cc[n+](Cc3ccc([N+](=O)[O-])cc3)cc2cc1OC,i,0.36
O=C(CN(C1CCCCC1)C1CCCCC1)N1CCc2ccccc2C1,-8*,-8
Cc1cc(C)n(-c2nc3sc4c(c3c(=O)[nH]2)CCCC4)n1,i,18*
COC(=O)c1ccc(C(=O)OC)c(NC(=O)COC(=O)C2CCCCC2)c1,i,0.28
CCN(CC1COc2ccccc2O1)C(=O)c1ccc(Cl)c(S(=O)(=O)N2CC(C)OC(C)C2)c1 (stereo not drawn),i,.
SMILES,KCNQ2 block,KCNQ2 pot
Cc1ccc(NCc2nnc(SCC(=O)c3ccccc3)o2)c(C)c1,i,.
CC(C)c1nc(N2CCN(C(=O)c3ccccc3)CC2)c(C#N)c2c1COC(C)(C)C2,i,.
CC(NC(=O)[C@H](Cc1c[nH]c2ccccc12)NC(=O)[C@@H]1Cc2ccccc2CN1)c1ccccc1 (stereo partly drawn),-5.9*,-5.9
COCCNC(=S)N/N=C(\C)c1cccc(OC)c1,i,0.08
CC1(C)C2CCC1(C)C(OC(=O)CNc1ccccc1)C2 (stereo not drawn),i,.
CCNC(=S)N1CCc2ccccc2C1,i,0.35
CCOC(=O)N1CCN(C(=O)CSC2=NS(=O)(=O)c3ccccc3N2)CC1,i,1.2
O=C(CSc1nc2ccccc2nc1N1CCOCC1)N1CCN(c2ccccc2)CC1,i,0.21
COc1ccccc1C(=O)NC(=S)Nc1cccc2cc(O)ccc12,-7.9*,-7.9
COc1cc2c(c3oc(-c4ccccc4)cc(=O)c13)C=CC(C)(C)O2,-6*,-6
COc1ccc(C(CNC(=O)C(=O)NC2CCCCC2)N2CCN(C)CC2)cc1 (stereo not drawn),i,0.03
COC(=O)c1c(N2C(=O)[C@H]3[C@@H](C2=O)[C@]2(C(=O)Nc4ccc(C)cc42)N2CCC[C@@H]32)sc(C)c1C,i,1.6
N#Cc1nc(COc2ccccc2)oc1N1CCN(Cc2ccccc2)CC1,-6.4*,-6.4
CN(C)c1cccc(C(=O)NC2CCCc3ccccc32)c1 (stereo not drawn),-6.5*,-6.5
CCC(NC(=O)/C(=C\c1ccc2c(c1)OCO2)NC(C)=O)C(=O)O (stereo not drawn),i,.
N=C1S/C(=C\c2ccco2)C(=O)N1c1nccs1,i,9.1*
O=C(NC(=S)Nc1nc2ccccc2s1)c1ccco1,i,8.1*
